The text below walks through data of PubChem BioAssay (Tox21).

Values without a mark were called inactive. Results filed as inconclusive are left out. Active and inactive are the calls of the source. Calls come from the whole dose curve; as a rule, active = well fitted curve in the direction sought with a large enough effect in the repeat runs; inconclusive = weak or mixed curves; inactive = no such curve, though single readings can be large; an effect the other way counts as inactive or inconclusive.

A short description of assay [1]: Human pregnane X receptor (PXR) small molecule agonists, qHTS cell viability counter screen (AID 1346977). Note: nearly all actives have a fitted effect of over 50% in size. The procedure, abridged:
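In each well, the PXR reporter HepG2 line was checked for viability: CellTiter-Fluor reagent added 23hr post-dosing, fluorescence read after 1hr incubation at 37C.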

Assay [2] can be described thus: Caspase-3/7 induction in HepG2 cells by small molecules, qHTS assay (AID 1346978). Note: nearly all actives have a fitted effect of over 15% in size. In a few lines: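 Wild-type HepG2 cells, 2,000/well, settled 5 hr at 37 C and 5% CO2, then compound-treated for 17 hr; caspase-3/7 activity read by luminescent Caspase-Glo 3/7 after 30 min at room temperature.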
(In general: Quantitative high-throughput screening tests each substance at several concentrations.)

The nature of assay [3]: Caspase-3/7 induction in CHO-K1 cells by small molecules, qHTS cell viability counter screen (AID 1346979). Note: nearly all actives have a fitted effect of over 35% in size. In a few lines: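 Following a 5hr settling period, CHO-K1 cells at 1,500 per well received DMSO-dissolved compounds. Cell viability was quantified 16hr later by CellTiter-Fluor fluorescence, measured after 1hr with reagent at 37C.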
Assay [4] in a line: Caspase-3/7 induction in HepG2 cells by small molecules, qHTS cell viability counter screen (AID 1346981). Note: series mostly up to about 92 µM; nearly all actives have a fitted effect of over 30% in size. The procedure, abridged:
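The parent HepG2 line is plated at 2,000 cells per well and rested 5 hr before compound pinning from DMSO stocks. Following a 16-hr treatment at 37 C, a fluorogenic live-cell substrate (CellTiter-Fluor) reports viability after 1 hr.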

For assay [5], the target named is Nuclear receptor subfamily 1 group I member 2 (Homo sapiens) (UniProt O75469). Briefly: Human pregnane X receptor (PXR) small molecule agonists, qHTS assay (AID 1346982). Note: nearly all actives have a fitted effect of over 35% in size. Note: potency is the fitted concentration of half-maximal effect. The procedure, abridged: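 After plating in 5% charcoal-stripped FBS and a 5 hr rest, PXR-Luc HepG2 cells received compounds in DMSO. Following 24 hr at 37 C, ONE-Glo was added and light output read.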
Nuclear receptor subfamily 1 group I member 2 (Homo sapiens), sequence (O75469 whole entry, looked up): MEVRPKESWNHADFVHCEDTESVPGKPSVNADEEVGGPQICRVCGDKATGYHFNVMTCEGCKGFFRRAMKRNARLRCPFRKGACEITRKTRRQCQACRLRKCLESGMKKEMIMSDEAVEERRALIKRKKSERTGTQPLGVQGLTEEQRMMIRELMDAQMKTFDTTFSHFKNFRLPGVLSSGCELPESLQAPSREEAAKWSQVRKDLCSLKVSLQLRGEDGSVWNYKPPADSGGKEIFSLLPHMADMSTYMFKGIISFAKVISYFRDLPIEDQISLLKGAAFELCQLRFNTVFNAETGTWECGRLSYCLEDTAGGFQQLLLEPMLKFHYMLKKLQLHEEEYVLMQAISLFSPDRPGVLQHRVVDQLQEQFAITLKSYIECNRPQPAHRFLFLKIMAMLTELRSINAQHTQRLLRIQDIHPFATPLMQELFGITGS

Assay [6] shares this target. Briefly: CYP3A4 induction through human pregnane X receptor (PXR) by small molecules, qHTS assay (AID 1346984). Note: nearly all actives have a fitted effect of over 40% in size. The procedure, abridged:
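Human PXR activation is tracked via CYP3A4 promoter-luciferase in DPX-2 (HepG2) cells. Compounds treat cells for 24hr at 37C, and luminescence is read after One-Glo.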

Assay [7] can be described thus: Caspase-3/7 induction in CHO-K1 cells by small molecules, qHTS assay (AID 1346980). Note: nearly all actives have a fitted effect of over 15% in size. In a few lines: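 Wild-type CHO-K1 cells exposed to compounds for 17hr at 37 C, 5% CO2. Caspase-3/7 activity then measured by Caspase-Glo 3/7 luminescence after 30min at room temperature.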
Assay [8] concerns the target Cytochrome P450 2D6 (Homo sapiens) (UniProt P10635). Description: Cytochrome P450 Family 2 Subfamily D Member 6 (CYP2D6) small molecule antagonists: luciferase reporter qHTS assay (AID 1671196). Note: nearly all actives have a fitted effect of over 50% in size. Note: potency is the fitted concentration of half-maximal effect. The procedure, abridged:
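Quantitative HTS of Tox21 chemicals against CYP2D6 using a luminescent proluciferin substrate. After NADPH addition, 1 h room-temperature reaction; luminescence recorded 20 min post detection reagent.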
For orientation: A reporter such as luciferase makes a cellular process visible.

The target in assay [9] is Nuclear receptor subfamily 1 group I member 2 (Rattus norvegicus) (UniProt Q9R1A7). Briefly: Rat pregnane X receptor (rPXR) activation by small molecules, qHTS assay (AID 1346983). Note: nearly all actives have a fitted effect of over 20% in size. Note: potency is the fitted concentration of half-maximal effect. The settings on record: rPXR luciferase reporter cells, One-Glo luminescence, 24 h; max activation: active compounds read high. The procedure, abridged:
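Cell-based rPXR activation assay: rPXR cells, 2,000 per well, rested 5hr at 37 C, then exposed to compounds in DMSO for 24 hr at 37 C. Luciferase activity read by One-Glo luminescence after 30 min at room temperature.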

Assay [10] concerns the target Nuclear receptor subfamily 1 group I member 2 (Homo sapiens) (UniProt O75469). Briefly: Human pregnane X receptor (PXR) activation by small molecules, qHTS assay (AID 1346985). Note: nearly all actives have a fitted effect of over 40% in size. Note: potency is the fitted concentration of half-maximal effect. In a few lines:
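DPX-2 cells (HepG2 co-transfected with a PXR response element and a CYP3A4-promoter luciferase construct) were seeded at 2,000 per well, rested 5 hr at 37C, then exposed to DMSO-dissolved compounds for 24 hr. Activation was read as luciferase luminescence.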
% is set by controls: 0 for no effect and ±100 for the full control effect.

Nuclear receptor subfamily 1 group I member 2 (Rattus norvegicus), sequence (Q9R1A7 whole entry, looked up): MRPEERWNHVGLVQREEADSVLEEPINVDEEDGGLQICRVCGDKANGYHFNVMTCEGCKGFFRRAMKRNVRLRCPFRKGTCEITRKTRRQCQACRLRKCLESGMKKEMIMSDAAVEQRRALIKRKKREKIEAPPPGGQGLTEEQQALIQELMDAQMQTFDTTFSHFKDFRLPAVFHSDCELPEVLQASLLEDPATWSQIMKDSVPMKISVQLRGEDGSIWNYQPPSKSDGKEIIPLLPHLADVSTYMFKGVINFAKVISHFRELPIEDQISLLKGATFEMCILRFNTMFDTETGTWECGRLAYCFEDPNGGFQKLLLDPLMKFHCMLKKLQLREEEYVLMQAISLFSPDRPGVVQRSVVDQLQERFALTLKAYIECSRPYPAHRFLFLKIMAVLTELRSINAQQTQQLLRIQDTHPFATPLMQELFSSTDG
Cytochrome P450 2D6 (Homo sapiens), sequence (P10635 whole entry, looked up): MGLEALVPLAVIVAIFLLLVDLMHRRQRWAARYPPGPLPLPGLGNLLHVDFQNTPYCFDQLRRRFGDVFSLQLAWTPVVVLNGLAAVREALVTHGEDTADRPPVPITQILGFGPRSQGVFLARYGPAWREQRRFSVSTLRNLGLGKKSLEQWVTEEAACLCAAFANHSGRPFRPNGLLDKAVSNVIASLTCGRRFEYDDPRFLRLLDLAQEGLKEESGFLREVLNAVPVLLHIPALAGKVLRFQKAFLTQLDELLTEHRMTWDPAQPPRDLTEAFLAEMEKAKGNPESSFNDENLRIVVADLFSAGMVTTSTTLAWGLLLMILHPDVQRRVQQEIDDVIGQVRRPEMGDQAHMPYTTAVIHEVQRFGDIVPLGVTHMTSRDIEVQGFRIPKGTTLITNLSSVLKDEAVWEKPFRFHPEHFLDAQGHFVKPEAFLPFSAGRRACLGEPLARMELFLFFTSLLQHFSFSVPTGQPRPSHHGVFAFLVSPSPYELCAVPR

Regarding `CCCCC(=O)O[C@]1(C(=O)CO)[C@H](C)C[C@H]2[C@@H]3CCC4=CC(=O)C=C[C@]4(C)[C@@]3(F)[C@@H](O)C[C@@]21C`, the Potency result in [1], in [2], in assay [3], in assay [4], in [5] and in assay [6] was “inactive” in each case.

Consider `CC(C)NC[C@@H](O)COc1cccc2ccccc12`, for which the Potency entry in assay [1], in assay [2], in assay [3] and in [4] was “inactive” each time.

As for `CCCC(CCC)(C(=O)OCC)C(=O)OCC`, the Potency entry in [1], in assay [2], in assay [3], in assay [5] and in assay [8] was “inactive” each time. In addition, in assay [7], the outcome was inactive.

Turning to `COC(=O)c1ccc(OC)cc1`, the Potency result in [1], in assay [2], in [3] and in assay [8] was “inactive” in each case. The outcome in [7] was inactive.

Consider `CCN(CC)CC1CCCCN1CC(=O)N1c2ccccc2C(=O)Nc2cccnc21` (stereo not given), for which the Potency entry in assay [1], in assay [2], in [3], in [6], in assay [10] and in assay [8] was “inactive” each time. In addition, in assay [7], the molecule was classed as inactive. Also, the max activation in [9] is -0.899%.

With `O=C(O)c1cccc(Cl)c1Cl`, the Potency result in [1], in assay [2], in [3], in assay [4] and in assay [5] was “inactive” each time.

As for `CCC(=O)O[C@]1(C(=O)SCF)[C@H](C)C[C@H]2[C@@H]3C[C@H](F)C4=CC(=O)C=C[C@]4(C)[C@@]3(F)[C@@H](O)C[C@@]21C`, the Potency entry in assay [1], in assay [2], in assay [3], in [4], in [6] and in [8] was “inactive” throughout. Moreover, the Potency in assay [5] is 473 nM (active); in assay [9] it was 1580 nM (active); in assay [10] it was 447 nM (active).

In the case of `OCCN1CCN(CCO)CC1`, the Potency entry in assay [1], in assay [2], in assay [3], in assay [4], in [5] and in assay [8] was “inactive” in each case.

As for `FC(F)(F)C(Cl)(Cl)Cl`, the Potency entry in [1], in assay [2], in [3] and in [8] was “inactive” each time. In [7], the call was inactive.

Regarding `O=C(O)[C@@H](O)[C@H](O)[C@H](O)[C@@H](O)C(=O)O`, the Potency entry in assay [1], in assay [2], in [3], in assay [5] and in assay [8] was “inactive” in each case. Further, in assay [7], the molecule was classed as inactive.

With `CS(=O)(=O)c1ccc([C@@H](O)[C@@H](CF)NC(=O)C(Cl)Cl)cc1`, the Potency result in assay [1], in assay [2], in assay [3], in assay [4], in assay [5] and in assay [6] was “inactive” throughout. The Potency result in assay [10] and in [8] was “inactive” throughout. The max activation in assay [9] was -1.93%.

`O=S(=O)(O)C(F)(F)F`: the Potency result in assay [1], in assay [2], in assay [3] and in assay [4] was “inactive” throughout.

As to `CO[C@@]1(NC(=O)CSCC#N)C(=O)N2C(C(=O)O)=C(CSc3nnnn3C)CS[C@@H]21`, the Potency entry in assay [1], in assay [2], in [3], in assay [4], in [5] and in assay [6] was “inactive” throughout. Also, the Potency entry in assay [10] and in [8] was “inactive” each time. Besides, the max activation in assay [9] was -3.26%.

Turning to `Cc1onc(-c2ccccc2)c1C(=O)Cl`, the Potency entry in assay [1], in assay [2], in assay [3], in assay [4], in assay [5] and in [8] was “inactive” each time.

Take `COC(=O)C(C)O` (stereo not given): the Potency result in assay [1], in assay [2], in assay [3], in assay [5] and in assay [8] was “inactive” in each case. For the same molecule, the call in [7] was inactive.

As to `CCCCC(CC)COC(=O)COc1cc(Cl)c(Cl)cc1Cl` (stereo not given), the Potency entry in assay [1], in assay [2], in assay [3], in assay [4] and in assay [5] was “inactive” in each case.

For the molecule `CC(C)(CO)[C@@H](O)C(=O)NCCC(=O)O`, the Potency entry in assay [1], in [2], in assay [3], in [5] and in assay [8] was “inactive” each time. Also, the call in [7] was inactive.

Consider `Nc1ccc2ccccc2c1S(=O)(=O)O`, for which the Potency result in assay [1], in assay [2] and in [3] was “inactive” throughout. The call in assay [7] was inactive. For the same molecule, the Potency in [8] is 32400 nM (active).

For `C=CCCC=C`, the Potency result in assay [1], in assay [2], in assay [3], in [5] and in assay [8] was “inactive” each time. The outcome in assay [7] was inactive.

Regarding `CC(C)C(=O)OC/C=C/c1ccccc1`, the Potency entry in [1], in [2], in assay [3], in assay [5] and in assay [8] was “inactive” in each case. Moreover, the call in assay [7] was inactive.

As to `CCCCNc1ccc(C(=O)OCCN(CC)CC)cc1`, the Potency result in assay [1], in assay [2] and in [3] was “inactive” in each case. Also, the molecule was called inactive in assay [7]. Further, the Potency in assay [8] is 3890 nM (active).

On to `CC(C)C(=O)OCC(C)(C)C(O)C(C)C` (stereo not given), for which the Potency result in [1], in [2], in assay [3], in assay [5] and in [8] was “inactive” throughout. In addition, in assay [7], the molecule was classed as inactive.

Regarding `Cc1ccc(C(C)C)cc1O`, the Potency result in assay [1], in assay [2], in assay [3], in assay [5] and in [8] was “inactive” throughout. The outcome in assay [7] was inactive.

In the case of `NC1=NCC2c3ccccc3Cc3ccccc3N12` (stereo not given), the Potency result in assay [1], in [2] and in [3] was “inactive” throughout. In assay [7], the call was inactive. The max activation in assay [9] is 0.173%.

Turning to `CCCCC1CCC(=O)O1` (stereo not given), the Potency entry in assay [1], in [2], in assay [3] and in assay [8] was “inactive” in each case. The molecule was classed as inactive in assay [7].

Regarding `COc1cc(Cl)ccc1Cl`, the Potency result in assay [1], in assay [2], in assay [3], in assay [5] and in assay [8] was “inactive” each time. Moreover, the result in [7] was inactive.
